# From PMC11062922 (Nature Chemical Biology, 2023)
# Read-outs that look alike come from different tables or passages of the source.
# Key:
# FLT4 = settings: read-out: apparent Kd, n = 1
# IRAK4 = settings: read-out: apparent Kd, n = 1
substance,measurement,setting,value
Lestaurtinib,potency estimated from few doses,"FLT4; compound concentrations:100 nM and 1000 nM (sheet 'Lestaurtinib' of Supplementary Table 1),run:Lestaurtinib_02752_R1,Plate:MR025",310 nM
same,potency estimated from few doses,"FLT4; compound concentrations:100 nM and 1000 nM (sheet 'Lestaurtinib' of Supplementary Table 1),run:Lestaurtinib_02752_R3,Plate:MR025",254 nM
same,potency estimated from few doses,"FLT4; compound concentrations:100 nM and 1000 nM (sheet 'Lestaurtinib' of Supplementary Table 1),run:Lestaurtinib_02765_R2,Plate:MR026",162 nM
same,potency estimated from few doses,"FLT4; compound concentrations:100 nM and 1000 nM (sheet 'Lestaurtinib' of Supplementary Table 1),run:Lestaurtinib_02765_R3,Plate:MR026",400 nM
same,potency estimated from few doses,"FLT4; compound concentrations:100 nM and 1000 nM (sheet 'Lestaurtinib' of Supplementary Table 1),run:Lestaurtinib_02766_R1,Plate:MR027",350 nM
same,potency estimated from few doses,"FLT4; compound concentrations:100 nM and 1000 nM (sheet 'Lestaurtinib' of Supplementary Table 1),run:Lestaurtinib_02766_R3,Plate:MR027",237 nM
same,potency estimated from few doses,"FLT4; compound concentrations:100 nM and 1000 nM (sheet 'Lestaurtinib' of Supplementary Table 1),run:Lestaurtinib_02768_R1,Plate:MR028",180 nM
same,potency estimated from few doses,"FLT4; compound concentrations:100 nM and 1000 nM (sheet 'Lestaurtinib' of Supplementary Table 1),run:Lestaurtinib_02768_R2,Plate:MR028",389 nM
same,potency estimated from few doses,"FLT4; compound concentrations:100 nM and 1000 nM (sheet 'Lestaurtinib' of Supplementary Table 1),run:Lestaurtinib_02768_R3,Plate:MR028",493 nM
same,potency estimated from few doses,"FLT4; compound concentrations:100 nM and 1000 nM (sheet 'Lestaurtinib' of Supplementary Table 1),run:Lestaurtinib_02795_R1,Plate:MR022",391 nM
same,potency estimated from few doses,"FLT4; compound concentrations:100 nM and 1000 nM (sheet 'Lestaurtinib' of Supplementary Table 1),run:Lestaurtinib_02795_R2,Plate:MR022",229 nM
same,potency estimated from few doses,"FLT4; compound concentrations:100 nM and 1000 nM (sheet 'Lestaurtinib' of Supplementary Table 1),run:Lestaurtinib_02795_R3,Plate:MR022",297 nM
same,potency estimated from few doses,"FLT4; compound concentrations:100 nM and 1000 nM (sheet 'Lestaurtinib' of Supplementary Table 1),run:Lestaurtinib_02802_R1,Plate:MR029",183 nM
same,potency estimated from few doses,"FLT4; compound concentrations:100 nM and 1000 nM (sheet 'Lestaurtinib' of Supplementary Table 1),run:Lestaurtinib_02896_R1,Plate:MR030",159 nM
same,potency estimated from few doses,"FLT4; compound concentrations:100 nM and 1000 nM (sheet 'Lestaurtinib' of Supplementary Table 1),run:Lestaurtinib_02896_R2,Plate:MR030",151 nM
same,potency estimated from few doses,"FLT4; compound concentrations:100 nM and 1000 nM (sheet 'Lestaurtinib' of Supplementary Table 1),run:Lestaurtinib_02896_R3,Plate:MR030",372 nM
same,potency estimated from few doses,"FLT4; compound concentrations:100 nM and 1000 nM (sheet 'Lestaurtinib' of Supplementary Table 1),run:Lestaurtinib_03172_R3,Plate:MR031",131 nM
same,potency estimated from few doses,"FLT4; compound concentrations:100 nM and 1000 nM (sheet 'Lestaurtinib' of Supplementary Table 1),run:Lestaurtinib_03252_R1,Plate:MR032",229 nM
same,potency estimated from few doses,"FLT4; compound concentrations:100 nM and 1000 nM (sheet 'Lestaurtinib' of Supplementary Table 1),run:Lestaurtinib_03252_R2,Plate:MR032",76.2 nM
same,potency estimated from few doses,"FLT4; compound concentrations:100 nM and 1000 nM (sheet 'Lestaurtinib' of Supplementary Table 1),run:Lestaurtinib_03260_R1,Plate:MR033",162 nM
same,potency estimated from few doses,"FLT4; compound concentrations:100 nM and 1000 nM (sheet 'Lestaurtinib' of Supplementary Table 1),run:Lestaurtinib_03260_R3,Plate:MR033",388 nM
same,potency estimated from few doses,"IRAK4; compound concentrations:100 nM and 1000 nM (sheet 'Lestaurtinib' of Supplementary Table 1),run:Lestaurtinib_02339_R2,Plate:MR001",146 nM
same,potency estimated from few doses,"IRAK4; compound concentrations:100 nM and 1000 nM (sheet 'Lestaurtinib' of Supplementary Table 1),run:Lestaurtinib_02339_R3,Plate:MR001",62 nM
same,potency estimated from few doses,"IRAK4; compound concentrations:100 nM and 1000 nM (sheet 'Lestaurtinib' of Supplementary Table 1),run:Lestaurtinib_02364_R1,Plate:MR002",77.8 nM
same,potency estimated from few doses,"IRAK4; compound concentrations:100 nM and 1000 nM (sheet 'Lestaurtinib' of Supplementary Table 1),run:Lestaurtinib_02364_R3,Plate:MR002",95 nM
same,potency estimated from few doses,"IRAK4; compound concentrations:100 nM and 1000 nM (sheet 'Lestaurtinib' of Supplementary Table 1),run:Lestaurtinib_02381_R1,Plate:MR004",93.9 nM
same,potency estimated from few doses,"IRAK4; compound concentrations:100 nM and 1000 nM (sheet 'Lestaurtinib' of Supplementary Table 1),run:Lestaurtinib_02381_R2,Plate:MR004",76.7 nM
same,potency estimated from few doses,"IRAK4; compound concentrations:100 nM and 1000 nM (sheet 'Lestaurtinib' of Supplementary Table 1),run:Lestaurtinib_02381_R3,Plate:MR004",65.8 nM
same,potency estimated from few doses,"IRAK4; compound concentrations:100 nM and 1000 nM (sheet 'Lestaurtinib' of Supplementary Table 1),run:Lestaurtinib_02407_R1,Plate:MR005",69.8 nM
same,potency estimated from few doses,"IRAK4; compound concentrations:100 nM and 1000 nM (sheet 'Lestaurtinib' of Supplementary Table 1),run:Lestaurtinib_02407_R2,Plate:MR005",55.3 nM
same,potency estimated from few doses,"IRAK4; compound concentrations:100 nM and 1000 nM (sheet 'Lestaurtinib' of Supplementary Table 1),run:Lestaurtinib_02407_R3,Plate:MR005",85.3 nM
same,potency estimated from few doses,"IRAK4; compound concentrations:100 nM and 1000 nM (sheet 'Lestaurtinib' of Supplementary Table 1),run:Lestaurtinib_02422_R1,Plate:MR006",136 nM
same,potency estimated from few doses,"IRAK4; compound concentrations:100 nM and 1000 nM (sheet 'Lestaurtinib' of Supplementary Table 1),run:Lestaurtinib_02422_R3,Plate:MR006",131 nM
same,potency estimated from few doses,"IRAK4; compound concentrations:100 nM and 1000 nM (sheet 'Lestaurtinib' of Supplementary Table 1),run:Lestaurtinib_02437_R2,Plate:MR007",140 nM
same,potency estimated from few doses,"IRAK4; compound concentrations:100 nM and 1000 nM (sheet 'Lestaurtinib' of Supplementary Table 1),run:Lestaurtinib_02438_R1,Plate:MR008",79.9 nM
same,potency estimated from few doses,"IRAK4; compound concentrations:100 nM and 1000 nM (sheet 'Lestaurtinib' of Supplementary Table 1),run:Lestaurtinib_02443_R1,Plate:MR009",113 nM
